Active and inactive are the calls of the source. How the calls were made is not given here.
target: Pantothenate synthetase (Mycobacterium tuberculosis (strain ATCC 25618 / H37Rv)) (UniProt P9WIL5); test: Coupled enzyme confirmation of inhibitors against recombinant Mtb PanC (AID 375); conditions: coupled enzyme assay; at 10 µM, active compounds read high;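 further: 0% = full reaction with vehicle and 100% = no enzyme background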
Sequence (P9WIL5 whole entry, looked up): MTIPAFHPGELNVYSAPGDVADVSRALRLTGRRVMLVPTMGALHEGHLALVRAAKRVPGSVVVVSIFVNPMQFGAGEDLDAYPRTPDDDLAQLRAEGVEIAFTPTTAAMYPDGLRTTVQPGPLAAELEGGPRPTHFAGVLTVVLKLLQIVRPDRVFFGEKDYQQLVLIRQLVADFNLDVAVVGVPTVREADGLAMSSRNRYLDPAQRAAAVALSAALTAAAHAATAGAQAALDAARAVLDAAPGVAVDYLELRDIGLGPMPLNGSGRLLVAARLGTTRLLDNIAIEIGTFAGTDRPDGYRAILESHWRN

**Q.** Which inhibition does the source give for `COc1ccc(OC)c(C2=NOC(C(=O)NCCN3CCOCC3)C2)c1` (stereo not given) here?
**A.** 0% (inactive)

**Q.** With `Nc1ccc(S(=O)(=O)Nc2ncccn2)cc1` as the compound, how does the inhibition read?
**A.** 6% (inactive)

**Q.** How did the inhibition turn out when `CCOC(=O)Cc1nnc2c(Nc3ccccc3F)nc3nonc3n12` was run?
**A.** 7% (inactive)

**Q.** How did the inhibition turn out when `COc1cccc(-n2nc(C(=O)Nc3ccc4c(c3)OCO4)c3ccccc3c2=O)c1` was run?
**A.** 0% (inactive)

**Q.** How did the inhibition turn out when `O=C(CCn1c(=O)oc2ccccc21)NCc1ccco1` was run?
**A.** 1% (inactive)

**Q.** `O=P(O)(O)C(O)C(F)(F)C(F)(F)C(F)(F)C(F)F` (stereo not given) was tested. Which inhibition did it give?
**A.** 0% (inactive)

**Q.** How did the inhibition turn out when `O=C(NCc1cccnc1)/C(=N\O)c1ccccc1` was run?
**A.** 0% (inactive)

**Q.** For `COCCSc1ccccc1C(=O)Nc1nncs1`, which inhibition is on record?
**A.** 0% (inactive)

**Q.** How did the inhibition turn out when `Cn1nnnc1SCC(=O)N1CCN(c2ccccc2)CC1` was run?
**A.** 0% (inactive)

**Q.** `COC(=O)c1cc(Oc2ccc(C(=O)OC)cc2N)cc(C(=O)OC)c1` was tested. Which inhibition did it give?
**A.** 0% (inactive)

**Q.** With `COc1ccc(CNc2oc(-c3ccccc3)nc2C#N)cc1` as the compound, how does the inhibition read?
**A.** 5% (inactive)

**Q.** For `CCC(c1nnnn1CCOC)N(Cc1ccc(C)cc1)Cc1cc2cc(OC)ccc2[nH]c1=O` (stereo not given), which inhibition is on record?
**A.** 0% (inactive)

**Q.** With `COc1ccc(Cn2c(CCCO)nc3ccccc32)cc1OC` as the compound, how does the inhibition read?
**A.** 0% (inactive)

**Q.** Which inhibition does the source give for `COc1ccc(CCn2c(=N)c(C#N)cc3c(=O)n4ccccc4nc32)cc1` here?
**A.** 0% (inactive)

**Q.** How did the inhibition turn out when `CN(C)CCCN1c2ccccc2CCc2ccccc21` was run?
**A.** 2% (inactive)

**Q.** `CCOc1ccc(Cn2nnc(C(=O)Nc3cc(C)cc(C)c3)c2N)cc1` was tested. Which inhibition did it give?
**A.** 0% (inactive)

**Q.** With `OCc1nc2ccccc2n1CCCOc1ccccc1` as the compound, how does the inhibition read?
**A.** 0% (inactive)

**Q.** How did the inhibition turn out when `CCOC(=O)c1ccc(NC(=O)N2CCN(CCc3ccccc3)CC2)cc1` was run?
**A.** 0% (inactive)

**Q.** How did the inhibition turn out when `COCCn1c(SCC(=O)Nc2cccc(OC)c2)nnc1-c1ccc(Cl)cc1` was run?
**A.** 3% (inactive)

**Q.** For `O=S(=O)(Nc1ncccn1)c1ccc(Nc2ncnc3ccccc23)cc1`, which inhibition is on record?
**A.** 6% (inactive)

**Q.** `C=C(C)Cn1c(N2CC(C)CC(C)C2)nc2c1c(=O)[nH]c(=O)n2C` (stereo not given) was tested. Which inhibition did it give?
**A.** 0% (inactive)

**Q.** Which inhibition does the source give for `CCOCC(=O)Nc1nc2ccc(OC)cc2s1` here?
**A.** 0% (inactive)

**Q.** Which inhibition does the source give for `CCC(=O)Nc1cc(C(=O)NCC2CCCN2CC)c(OC)cc1N(C)C` (stereo not given) here?
**A.** 0% (inactive)

**Q.** `CCOc1ccc(N(CC(=O)Nc2ccc(F)c(F)c2)S(=O)(=O)c2c(C)noc2C)cc1` was tested. Which inhibition did it give?
**A.** 4% (inactive)

**Q.** Which inhibition does the source give for `O=C(C(c1ccccc1)c1ccccc1)N1CCN(Cc2ccccn2)CC1` here?
**A.** 0% (inactive)

**Q.** For `O=C(CN1C(=O)NC2(CCCCC2)C1=O)Nc1ccc(S(=O)(=O)N2CCOCC2)cc1`, which inhibition is on record?
**A.** 5% (inactive)

**Q.** Which inhibition does the source give for `CCSc1nc(-c2ccc(OC)cc2)ccc1C#N` here?
**A.** 1% (inactive)

**Q.** Which inhibition does the source give for `CCOC(=O)c1cc(CC)sc1NC(=O)CCC(=O)O` here?
**A.** 2% (inactive)

**Q.** How did the inhibition turn out when `CCOC(=O)N1CCN(S(=O)(=O)c2cc(Cl)c(OC)cc2Cl)CC1` was run?
**A.** 0% (inactive)

**Q.** For `CCOC(=O)c1c(C)n(OCc2ccccc2)c2ccc3c(no[n+]3[O-])c12`, which inhibition is on record?
**A.** 0% (inactive)

**Q.** How did the inhibition turn out when `O=C(O)CC1CCCC(c2ccccc2)C1=O` (stereo not given) was run?
**A.** 5% (inactive)

**Q.** How did the inhibition turn out when `Nn1c(SCC(=O)Nc2ccc3c(c2)OCO3)nnc1C1CC1` was run?
**A.** 4% (inactive)

**Q.** Which inhibition does the source give for `CCn1c(SCC(=O)Nc2ccc(Cl)cc2)nnc1C1CC1` here?
**A.** 0% (inactive)

**Q.** Which inhibition does the source give for `CCC(CC)C(=O)NCCc1cc2ccc(C)cc2[nH]c1=O` here?
**A.** 0% (inactive)

**Q.** For `O=C(NC1CCCC1)c1c[nH]c2ccc(F)cc2c1=O`, which inhibition is on record?
**A.** 0% (inactive)

**Q.** For `CC1CCN(S(=O)(=O)c2ccc(NC(=O)CSc3nnnn3C)cc2)CC1`, which inhibition is on record?
**A.** 2% (inactive)

**Q.** `CCc1c(C(=O)Nc2ncn(Cc3cccc(C)c3)n2)csc1C` was tested. Which inhibition did it give?
**A.** 4% (inactive)

**Q.** `Cc1cccc(OCCCC(=O)O)c1` was tested. Which inhibition did it give?
**A.** 3% (inactive)

**Q.** Which inhibition does the source give for `O=C(c1cc2ccccc2oc1=O)N1CCN(c2ccc(N3CCOCC3)nn2)CC1` here?
**A.** 0% (inactive)

**Q.** How did the inhibition turn out when `CC(=O)Nc1cc(NC(C)=O)cc(C(=O)OCC(=O)N2CC(C)OC(C)C2)c1` (stereo not given) was run?
**A.** 2% (inactive)
